This is an account of results in the supplement of paper PMC10127200.

Each structure is given as a SMILES string. Structures can show the parent of a compound that is named as a salt.

What all share (experiment): Euclidean distance of Cell Painting phenotypic profile (signed KS, 77 features) to DMSO centroid (dimensionless distance); 5 or 10 uM (library dependent); higher = stronger phenotypic change vs DMSO (phenoactivity)
Holding throughout (details): 48 h

The test system of one test is 786-O. A digest of the protocol:
(§1)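 Phenoactivity is computed as Euclidean distance to the median vehicle profile. The profiles, drawn from 77 Harmony features scored as signed Kolmogorov-Smirnov statistics versus same-plate vehicle wells, were corrected for plate position, correlation-weighted and replicate-averaged at the top dose. Stained cells were imaged confocally at 20X (9 fields/well) after 48 h with library compounds at 10 or 5 uM, 0.1% DMSO final, in five cancer lines and a healthy fibroblast line.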

A further test deals with A549. The procedure, abridged:
as §1

In another test the test system is DU145. A digest of the protocol: as §1
Another test deals with FB. A digest of the protocol: as §1
Another test has as its system HEPG2. The procedure, abridged: as §1
A further test has as its system OVCAR4. A digest of the protocol:
as §1

In the case of `C[C@@H]1O[C@@H](OC[C@H]2O[C@@H](Oc3c(-c4ccc(OCCO)c(OCCO)c4)oc4cc(OCCO)cc(O)c4c3=O)[C@H](O)[C@@H](O)[C@@H]2O)[C@H](O)[C@H](O)[C@H]1O` [Troxerutin], the Euclidean distance was found to be 1.35 in the test on 786-O; 0.502 with A549; 0.751 in the test on DU145; 0.834 in the test on FB; 0.509 in the test on HEPG2; 0.81 in the test on OVCAR4.
As to `COc1c(C)cnc(Cn2cnc3c(Cl)nc(N)nc32)c1C`, the Euclidean distance in the test on 786-O worked out at 3.02; in the test with A549, 3.08; with DU145, 3.08; in the test with FB it was 3.34; in the test on HEPG2, 4.24; with OVCAR4, 3.08.
As to `Cc1ccc(S(=O)(=O)/C=C/C#N)cc1`, the Euclidean distance is 1.7 in the test with 786-O; 1.37 in the test on A549; 1.36 in the test on DU145; 3.14 in the test with FB; 2.05 with HEPG2; 2.5 with OVCAR4.
For `CC1(C)C2CCC1(C)C(O)C2` (stereo not given) [Borneol], the Euclidean distance is 1.17 in the test with 786-O; 0.812 in the test on A549; 1.16 in the test with DU145; 0.792 in the test on FB; 0.614 in the test with HEPG2; 1.08 in the test with OVCAR4.
As for `O=C1c2cccc3c2[C@H](CCC3)CN1[C@@H]1CN2CCC1CC2` [Palonosetron HCl], the Euclidean distance in the test on 786-O is 1.56; in the test with A549, 0.602; in the test with DU145, 0.971; in the test with FB, 0.972; with HEPG2, 1.29; in the test with OVCAR4, 1.22.
As to `CCN(CC)CCNC(=O)c1cc(S(C)(=O)=O)ccc1OC` [Tiapride Hydrochloride], the Euclidean distance with 786-O came out at 0.725; in the test with A549, 0.496; with DU145, 0.652; with FB it was 0.955; in the test on HEPG2, 0.542; in the test with OVCAR4 it was 0.874.
In the case of `CC[C@H](C)C(=O)O[C@H]1CCC=C2C=C[C@H](C)[C@H](CC[C@@H]3C[C@@H](O)CC(=O)O3)[C@H]21` [Mevastatin], the Euclidean distance was 2.6 in the test on 786-O; 1.88 with A549; 0.707 with DU145; 3.12 in the test with FB; 1.43 in the test on HEPG2; 1.64 with OVCAR4.
Turning to `Cc1ccc(C(=O)C(C)CN2CCCCC2)cc1` (stereo not given) [Tolperisone HCl], the Euclidean distance in the test with 786-O is 0.966; in the test on A549, 0.611; in the test with DU145, 1.08; in the test on FB, 0.909; in the test on HEPG2, 0.439; in the test on OVCAR4 it was 0.725.
`OCCOCCN1CCN(C(c2ccccc2)c2ccc(Cl)cc2)CC1` (stereo not given) [Hydroxyzine 2HCl]: the Euclidean distance turned out to be 1.32 in the test with 786-O; 0.879 in the test on A549; 1.07 with DU145; 0.804 with FB; 1.04 in the test on HEPG2; 1.17 with OVCAR4.
`CO/N=C(\C(=O)N[C@@H]1C(=O)N2C(C(=O)O)=C(CSc3nnnn3C)CS[C@H]12)c1csc(N)n1` [Cefmenoxime hydrochloride]: the Euclidean distance was 0.657 in the test on 786-O; 0.643 in the test on A549; 1.22 in the test on DU145; 0.686 in the test on FB; 0.775 in the test on HEPG2; 0.594 in the test on OVCAR4.
Consider `CCN1/C(=C/C(C)=O)Sc2ccc(OC)cc21`, for which the Euclidean distance came to 0.422 in the test with 786-O; 0.711 in the test with A549; 1.03 with DU145; 0.64 in the test on FB; 1.98 in the test with HEPG2; 0.872 in the test on OVCAR4.
Consider `Cn1c(Nc2ccc(C(F)(F)F)cc2)nc2cc(Oc3ccnc(-c4ncc(C(F)(F)F)[nH]4)c3)ccc21`, for which the Euclidean distance in the test with 786-O stood at 1.98; in the test with A549, 1.97; in the test with DU145, 1.46; in the test on FB, 3.86; with HEPG2 it was 1.24; in the test on OVCAR4, 1.5.
With `CCc1cc(C(N)=S)ccn1` [Ethionamide], the Euclidean distance with 786-O came out at 1.19; with A549, 0.608; with DU145, 1.03; with FB, 0.853; with HEPG2, 2.13; with OVCAR4, 1.4.
With `COc1cc2c(cc1OC)[C@@H]1Cc3ccc(OC)c(OC)c3CN1CC2` [Rotundine], the Euclidean distance with 786-O is 1.84; in the test on A549 it was 0.769; in the test on DU145 it was 1.07; with FB it was 1.26; in the test with HEPG2 it was 0.595; with OVCAR4 it was 1.2.
Take `COCC1=C(C(=O)OC(C)OC(=O)OC(C)C)N2C(=O)[C@@H](NC(=O)/C(=N\OC)c3csc(N)n3)[C@H]2SC1` (stereo not given in full) [Cefpodoxime proxetil]: the Euclidean distance in the test on 786-O turned out to be 1.25; in the test on A549 it was 0.683; in the test on DU145 it was 0.813; with FB, 1.04; in the test with HEPG2, 0.687; with OVCAR4 it was 0.958.
As for `CC(C)(Oc1ccc(Cl)cc1)C(=O)O` [Clofibric Acid], the Euclidean distance in the test on 786-O amounted to 0.903; with A549, 0.74; in the test with DU145, 0.644; in the test with FB, 0.793; with HEPG2, 0.498; in the test with OVCAR4, 0.547.
For the compound `CNC[C@@H](O)c1ccc(O)c(O)c1` [L-Adrenaline], the Euclidean distance in the test with 786-O came out at 1.4; with A549 it was 0.654; with DU145, 0.94; in the test on FB, 1.3; in the test with HEPG2, 0.928; in the test with OVCAR4 it was 0.954.
Take `CC1CCN(CC[C@H]2CCCN2S(=O)(=O)c2cccc(O)c2)CC1`: the Euclidean distance was found to be 0.546 in the test with 786-O; 0.904 with A549; 0.705 in the test on DU145; 1.11 in the test with FB; 1.48 in the test on HEPG2; 0.827 with OVCAR4.
With `N[C@H]1C[C@@H]1c1ccc(-c2cccc(O)c2)cc1`, the Euclidean distance amounted to 1.26 in the test with 786-O; 1.27 in the test with A549; 1.07 with DU145; 1.18 in the test with FB; 0.624 in the test on HEPG2; 1.45 in the test with OVCAR4.
On to `Cc1cn([C@H]2C[C@H](N=[N+]=[N-])[C@@H](CO)O2)c(=O)[nH]c1=O` [Zidovudine], for which the Euclidean distance in the test on 786-O is 1.52; with A549 it was 0.708; in the test with DU145, 1.19; in the test with FB, 1.2; with HEPG2, 1.54; with OVCAR4, 0.957.
With `CN(C)CCOC(C)(c1ccccc1)c1ccccn1` (stereo not given) [Doxylamine Succinate], the Euclidean distance is 1.09 in the test with 786-O; 0.709 with A549; 1.18 with DU145; 1.42 in the test on FB; 0.475 in the test on HEPG2; 1.14 with OVCAR4.
With `CN(C)CCC(c1ccccc1)c1ccccn1` (stereo not given) [Pheniramine Maleate], the Euclidean distance worked out at 0.54 with 786-O; 1.02 with A549; 0.777 in the test with DU145; 0.632 in the test with FB; 0.694 in the test on HEPG2; 1.34 with OVCAR4.
Turning to `CCc1ccc(/C=C2/SC(=S)NC2=O)cc1`, the Euclidean distance with 786-O is 0.453; with A549, 0.809; in the test with DU145, 1.03; in the test with FB, 1.15; in the test on HEPG2, 0.771; in the test with OVCAR4, 0.723.
Take `CN(CCOc1ccc(CC2SC(=O)NC2=O)cc1)c1ccccn1` (stereo not given) [Rosiglitazone]: the Euclidean distance with 786-O was 1.31; in the test on A549, 0.979; with DU145, 0.878; in the test on FB, 1.79; in the test on HEPG2, 0.962; in the test with OVCAR4, 1.14.
As to `C[C@@H]1C[C@H]2[C@@H]3CCC4=CC(=O)C=C[C@]4(C)[C@@]3(F)[C@@H](O)C[C@]2(C)[C@@]1(O)C(=O)COP(=O)(O)O` [Dexamethasone Sodium Phosphate], the Euclidean distance with 786-O stood at 1.79; in the test on A549, 2.25; with DU145, 2.22; with FB, 1.44; in the test with HEPG2, 0.744; in the test with OVCAR4 it was 2.38.
